# Laboratory results published in PubChem BioAssay (Tox21).
# Records with an inconclusive call do not appear. Unmarked numbers belong to inactive results. The source made the active and inactive calls. The call rests on the fitted dose curve; in most records, active means well fitted inhibition curve with a large enough effect in the repeat runs; inconclusive means weak or mixed curves; inactive means flat fitted curve, though single readings scatter.
# Target: Voltage-gated inwardly rectifying potassium channel KCNH2 (Homo sapiens) (UniProt Q12809)
# Assay: Human Ether-a-go-go-Related Gene (hERG) channel small molecule antagonists: fluorescence cell-based qHTS assay (AID 1671200); further: nearly all actives have a fitted effect of over 50% in size
# Details: hERG-U2OS cells, FluxOR thallium flux fluorescence; series mostly up to 76.8 µM; activity change, negative = inhibition: at the top concentration
# Description: National Center for Advancing Translational Sciences [NCATS]
# U.S. Environmental Protection Agency [EPA]
# National Institutes of Environmental Health Sciences [NIEHS]
# National Toxicology Program [NTP]
# U.S. Food and Drug Administration [FDA]
# Mutations in the hERG channel cause Long QT (LQT) syndrome. LQT syndrome is a cardiac disorder which can cause ventricle arrhythmia and sudden death. Additionally, compounds which block the hERG channel can cause acquired LQT syndrome. Several FDA approved drugs have been removed from the market due to their hERG blocking activity. A cell-based hERG channel inhibition assay can be used to screen chemical compounds that inhibit hERG channel. This assay measures hERG channel activity using thallium ions as surrogate ions to measure potassium into the cells.
# Tox21 Assay Protocol Summary:
# hERG-U2OS cells were resuspended in culture medium and dispensed into 1536-well, black wall/clear-bottom plates at 1000cells/well/3uL using a Multidrop Combi dispenser (Thermo Fisher, Waltham, MA). After plates were incubated at 37 C overnight, 3 uL of Loading Buffer provided by FluxOR II Potassium Ion Channel Assay kit (Thermo, Carlsbad, CA) was added to each well. The assay plates were then incubated at room temperature in the dark for 1h. […] After the assay plates were incubated at room temperature for 10 min, 1 uL of Stimulus Buffer provided by FluxOR II Potassium Ion Channel Assay kit was added into each well and fluorescence intensity (480nm excitation/540nm emission) was continuously measured for 2 min at 1 second intervals using a Functional Drug Screening System (FDSS) 7000EX kinetic plate reader (Hamamatsu, Japan).
# On the % scale 0 is the no-effect control and ±100 the full control effect; potency means the concentration at half of the fitted maximal effect.
# Chain of Voltage-gated inwardly rectifying potassium channel KCNH2 (Homo sapiens) (Q12809 whole entry, looked up): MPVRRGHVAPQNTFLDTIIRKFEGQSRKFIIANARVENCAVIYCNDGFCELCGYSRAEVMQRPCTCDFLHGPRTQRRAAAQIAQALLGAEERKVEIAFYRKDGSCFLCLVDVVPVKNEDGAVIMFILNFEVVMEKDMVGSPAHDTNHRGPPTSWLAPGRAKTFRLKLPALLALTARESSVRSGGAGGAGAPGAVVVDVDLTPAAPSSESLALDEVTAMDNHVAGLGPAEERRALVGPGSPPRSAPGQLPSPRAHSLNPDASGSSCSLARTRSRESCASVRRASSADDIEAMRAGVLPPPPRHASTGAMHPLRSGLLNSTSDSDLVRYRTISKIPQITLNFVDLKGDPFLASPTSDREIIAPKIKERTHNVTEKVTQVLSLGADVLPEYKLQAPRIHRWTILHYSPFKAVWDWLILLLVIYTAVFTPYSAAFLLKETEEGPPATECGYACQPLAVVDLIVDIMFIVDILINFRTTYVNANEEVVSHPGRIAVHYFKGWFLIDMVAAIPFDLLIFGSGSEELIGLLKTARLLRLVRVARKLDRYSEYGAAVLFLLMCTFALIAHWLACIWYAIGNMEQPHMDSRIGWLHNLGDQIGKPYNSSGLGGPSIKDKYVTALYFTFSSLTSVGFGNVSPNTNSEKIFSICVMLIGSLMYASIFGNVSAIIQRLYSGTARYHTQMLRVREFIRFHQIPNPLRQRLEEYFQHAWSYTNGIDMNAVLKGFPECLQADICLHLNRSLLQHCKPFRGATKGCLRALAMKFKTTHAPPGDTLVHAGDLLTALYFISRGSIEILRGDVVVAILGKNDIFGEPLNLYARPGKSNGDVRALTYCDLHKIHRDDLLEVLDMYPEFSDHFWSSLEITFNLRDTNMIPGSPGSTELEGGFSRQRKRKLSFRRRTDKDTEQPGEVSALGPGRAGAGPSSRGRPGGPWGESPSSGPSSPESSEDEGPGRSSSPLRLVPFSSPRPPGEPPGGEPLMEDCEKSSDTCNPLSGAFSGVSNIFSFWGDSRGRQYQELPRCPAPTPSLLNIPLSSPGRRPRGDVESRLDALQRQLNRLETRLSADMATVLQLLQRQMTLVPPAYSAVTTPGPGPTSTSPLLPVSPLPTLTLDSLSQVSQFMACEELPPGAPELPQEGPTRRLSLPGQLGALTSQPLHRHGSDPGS
SMILES,"activity change, negative = inhibition",Potency
Cc1cc2c(cc1C(F)(F)F)N(C(=O)Nc1ccc(Oc3cccnc3C)nc1)CC2,-6.89%,
O=C(NOCC1CC1)c1ccc(F)c(F)c1Nc1ccc(I)cc1Cl,-7.2% [at 35.3 µM],
Cc1c(C)c2c(c(C)c1OC(=O)CCC(=O)O)CC[C@@](C)(CCC[C@H](C)CCC[C@H](C)CCCC(C)C)O2,-2.53%,
Oc1ccc(N=Nc2ccccc2)cc1,-12.1%,
O=c1cc(-c2ccc(O)cc2)oc2cc(O)cc(O)c12,,inactive
CC[C@@]1(O)C(=O)OCc2c1cc1n(c2=O)Cc2c-1nc1ccccc1c2/C=N/OC(C)(C)C,1.56% [at 35.3 µM],
CN1CCN(CCC(=O)N2c3ccccc3Sc3ccc(C(F)(F)F)cc32)CC1,,4.77 µM (active)
O=C(c1ccc(F)cc1)C1CCN(CCn2c(=O)[nH]c3ccccc3c2=O)CC1,,2.39 µM (active)
O=C1C=CC(=O)N1,17.4%,
CCCCCCCCCCC=O,1.16%,
COc1ccc(C(=O)/C(Br)=C\C(=O)O)cc1,-8.22%,
OCCN1CCN(CC/C=C2/c3ccccc3Sc3ccc(C(F)(F)F)cc32)CC1,,2.13 µM (active)
Cc1cccc2c1cc1ccc3cccc4ccc2c1c34,6.31%,
C[C@H](CCC(=O)O)[C@H]1CC[C@H]2[C@@H]3CC[C@@H]4C[C@H](O)CC[C@]4(C)[C@H]3CC[C@]12C,,inactive
CCN(C(=O)N(CC)c1ccccc1)c1ccccc1,4.57%,
C[C@]12CCC(=O)C=C1CC[C@@H]1[C@@H]2[C@@H](O)C[C@@]2(C)[C@H]1CC[C@]2(O)C(=O)COC(=O)CCC(=O)O,3.32% [at 35.3 µM],
CCCCCCCCCCCCCCCC[N+](C)(C)CCN(Cc1ccc(OC)cc1)c1ncccn1,,0.338 µM (active)
Cc1ccc2oc(CN(Cc3ccccc3)C(=O)Nc3c(F)cc(F)cc3F)c(-c3ccc(Cl)cc3)c2c1,-14%,
NC(=NCCCCCCN=C(N)/N=C(\N)Nc1ccc(Cl)cc1)/N=C(\N)Nc1ccc(Cl)cc1,,inactive
CCC(N)(CO)CO,-10%,

SMILES,"activity change, negative = inhibition",Potency
C=C(C)C(=O)OCC(O)COc1ccc(C(C)(C)c2ccc(OCC(O)COC(=O)C(=C)C)cc2)cc1 (stereo not given),-11.7%,
O=C(Nc1ccc(Oc2ccc(Cl)cc2)c(Cl)c1)c1cc(I)cc(I)c1O,-15.2% [at 35.3 µM],
CC(C)(C)C1CCC(CC2=C(O)c3ccccc3C(=O)C2=O)CC1 (stereo not given),10.7% [at 35.3 µM],
Cc1cc(O)c(Cl)c(C)c1Cl,14.9%,
O=c1cccccc1O,4.22%,
OCc1c[nH]c2ccccc12,-0.0041%,
C=CC(=O)OCCn1c(=O)n(CCOC(=O)C=C)c(=O)n(CCOC(=O)C=C)c1=O,2%,
O=C(c1ccc(O)cc1O)c1ccc(O)cc1O,,inactive
CC(C)(C)c1ccc(C(=O)O)cc1,0.883%,
CC(C)(C)C(=O)OCOC(=O)[C@@H]1N2C(=O)[C@@H](NC(=O)[C@H](N)c3ccccc3)[C@H]2SC1(C)C,-0.346% [at 35.3 µM],
S=c1[nH]c2ccccc2s1,18.8%,
COc1ccc(CN2CCN(C(c3ccc(F)cc3)c3ccc(F)cc3)CC2)c(OC)c1OC,,0.674 µM (active)
CCC(C)Nc1ccc(NC(C)CC)cc1 (stereo not given),,7.91 µM (active)
CC[C@H](c1ccc(O)cc1)[C@@H](CC)c1ccc(O)cc1,,inactive
Cc1cc(O)c(C(C)(C)C)cc1Sc1cc(C(C)(C)C)c(O)cc1C,22.7%,
C[n+]1ccn(Cc2ccccc2)c1,-9.77%,
CC[C@H]1O[C@]2(CC[C@@H]1C)C[C@@H]1C[C@@H](C/C=C(\C)C[C@@H](C)/C=C/C=C3\CO[C@@H]4[C@H](O)C(C)=C[C@@H](C(=O)O1)[C@]34O)O2,0.595%,
Nc1ccccc1O,-0.516%,
Cc1oc(-c2ccccc2)nc1CCC(=O)c1ccc(CC2SC(=O)NC2=O)cc1 (stereo not given),-13.7% [at 35.3 µM],
CN(C)C(=O)C1(N2CCCCC2)CCN(CC[C@@]2(c3ccc(Cl)c(Cl)c3)CN(C(=O)c3ccccc3)CCO2)CC1,,11.5 µM (active)
